Measurements published in PubChem BioAssay (Tox21).
Results filed as inconclusive are left out. The source made the active and inactive calls. Unless noted, the call rests on the fitted dose curve; in most records, active means well fitted curve in the direction sought with a large enough effect in the repeat runs; inconclusive means weak or mixed curves; inactive means no such curve, though single readings can be large; an effect the other way counts as inactive or inconclusive.

Tests used:
[1] = qHTS assay to identify small molecule agonists of the sonic hedgehog signaling (Shh) pathway (AID 1259368; calls by dose curve;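 further: NIH/3T3-derived 3T3Gli1-Luc cells carrying a stable Gli1-driven firefly luciferase reporter; series mostly up to about 92 µM; nearly all actives have a fitted effect of over 15% in size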)
In short: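 Luminescent signal was taken as a measure of Gli1-controlled luciferase expression in stably transfected NIH/3T3-derived cells that had been treated for 24 hr with compounds delivered in DMSO.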

[2] = qHTS assay to identify small molecule antagonists of the sonic hedgehog signaling (Shh) pathway (AID 1259369; calls by dose curve; further: nearly all actives have a fitted effect of over 45% in size)
In short: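 Screening used 3T3Gli1-Luc cells at 2,000 per well, compounds delivered in DMSO, and conditioned medium as agonist stimulus; plates incubated 24hr at 37 C and 5% CO2 before a 30min luciferase step.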

[3] = molecular target: Estrogen receptor beta (Homo sapiens) (UniProt Q92731); assay: qHTS assay to identify small molecule agonists of the estrogen receptor beta (ER-beta) signaling pathway (AID 1259377; active means well fitted activation curve with a large enough effect in the signal ratio in the repeat runs, not every such curve was filed as active; the % refers to the signal ratio)
Estrogen receptor beta (Homo sapiens), sequence (Q92731 whole entry, looked up): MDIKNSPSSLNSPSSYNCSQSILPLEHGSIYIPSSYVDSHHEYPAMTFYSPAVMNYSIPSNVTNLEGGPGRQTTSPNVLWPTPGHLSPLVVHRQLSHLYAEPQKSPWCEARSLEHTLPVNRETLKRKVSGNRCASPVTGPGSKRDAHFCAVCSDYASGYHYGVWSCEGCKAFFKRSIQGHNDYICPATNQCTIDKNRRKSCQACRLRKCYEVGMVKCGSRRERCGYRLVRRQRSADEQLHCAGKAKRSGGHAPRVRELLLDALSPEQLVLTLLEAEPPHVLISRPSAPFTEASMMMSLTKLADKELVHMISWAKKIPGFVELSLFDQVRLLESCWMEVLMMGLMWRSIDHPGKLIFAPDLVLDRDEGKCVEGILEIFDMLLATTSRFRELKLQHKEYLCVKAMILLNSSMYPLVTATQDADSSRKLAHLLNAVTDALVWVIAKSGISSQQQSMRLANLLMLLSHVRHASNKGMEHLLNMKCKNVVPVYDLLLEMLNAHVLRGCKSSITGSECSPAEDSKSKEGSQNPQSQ
In short: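 In HEK293T cells bearing a UAS-beta-lactamase reporter under ER-beta control, DMSO-delivered compounds were incubated for 16 hr at 37C. Activity was detected as fluorescence 2 hours after LiveBLAzer B/G FRET substrate addition.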

[4] = molecular target: Estrogen receptor beta (Homo sapiens) (UniProt Q92731); assay: qHTS assay to identify small molecule antagonists of the estrogen receptor beta (ER-beta) signaling pathway (AID 1259378; active means well fitted inhibition curve with a large enough effect in the signal ratio in the repeat runs, not every such curve was filed as active; the % refers to the signal ratio)
In short: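 ER-beta-UAS-bla HEK293T cells in 2% charcoal-stripped FBS medium treated with compound plus 1nM final 17-beta-estradiol for 16 hr at 37C. Beta-lactamase reporter read by FRET substrate fluorescence after 2 hours at room temperature.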

[5] = qHTS assay to identify small molecule agonists of the androgen receptor (AR) signaling pathway in the presence of an antagonist - cell viability counter screen (AID 1259379);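 further: MDA-kb2 human breast cancer cells carrying an MMTV luciferase reporter; series mostly up to about 92 µM; nearly all actives have a fitted effect of over 25% in size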
In short: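 In MDA-kb2 cells (human breast carcinoma, MMTV-luciferase), compounds at 15 concentrations plus 3.0uM nilutamide; 16 hr, 37C, 0% CO2; CellTiter-Fluor fluorescence read for viability.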

[6] = qHTS assay to identify small molecule antagonists of the estrogen receptor beta (ER-beta) signaling pathway - cell viability counter screen (AID 1259382); further: series mostly up to about 92 µM; nearly all actives have a fitted effect of over 55% in size
In short: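 Tox21 10K library tested in qHTS format on ER-beta-bla HEK293T cells stimulated with 1nM E2; 16 hr treatment at 37C. Same-well CellTiter-Glo luminescence served as the cell viability measure.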

[7] = molecular target: Estrogen receptor (Homo sapiens) (UniProt P03372); assay: qHTS assay to identify small molecule agonists of the estrogen receptor alpha (ER-alpha) signaling pathway in the presence of an antagonist (AID 1259383; calls by dose curve; further: top concentration of the series differs between compounds; nearly all actives have a fitted effect of over 15% in size)
Estrogen receptor (Homo sapiens), sequence (P03372 whole entry, looked up): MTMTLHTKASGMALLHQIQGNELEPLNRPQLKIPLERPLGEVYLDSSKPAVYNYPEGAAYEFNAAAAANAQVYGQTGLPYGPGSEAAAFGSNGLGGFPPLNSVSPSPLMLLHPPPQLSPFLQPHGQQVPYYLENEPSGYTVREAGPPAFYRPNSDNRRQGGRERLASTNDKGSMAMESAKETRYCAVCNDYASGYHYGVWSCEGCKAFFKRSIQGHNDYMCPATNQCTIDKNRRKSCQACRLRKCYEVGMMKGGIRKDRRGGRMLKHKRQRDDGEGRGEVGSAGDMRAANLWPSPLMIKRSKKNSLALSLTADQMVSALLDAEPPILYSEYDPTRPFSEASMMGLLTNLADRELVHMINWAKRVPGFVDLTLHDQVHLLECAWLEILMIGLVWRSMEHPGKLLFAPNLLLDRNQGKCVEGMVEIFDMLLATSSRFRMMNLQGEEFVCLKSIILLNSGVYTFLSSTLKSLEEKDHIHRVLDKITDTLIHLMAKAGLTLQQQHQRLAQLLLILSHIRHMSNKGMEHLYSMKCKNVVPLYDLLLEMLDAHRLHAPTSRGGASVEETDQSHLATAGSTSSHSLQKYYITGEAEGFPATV
In short: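 In VM7Luc4E2 cells, 4,000 per well, compounds at 15 concentrations were co-incubated 22hr at 37C with 10.0nM final ICI-182,780. Luminescence from the stably transfected 4×ERE-luciferase reporter was recorded 30min after ONE-Glo addition.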

[8] = qHTS assay to identify small molecule agonists or antagonists of the thyroid stimulating hormone receptor (TSHR) signaling pathway - wild type cell line counter screen (AID 1259384; calls by dose curve)
In short: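 Wild-type Hek293 cells, 800/well, 18 h at 37C, then compound with Ro20-1724 for 30 min RT. cAMP by HTRF (cAMP-d2/anti-cAMP cryptate), 1 h RT, fluorescence read. 15 concentrations, triplicates.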

[9] = molecular target: Thyrotropin receptor (Homo sapiens) (UniProt P16473); assay: qHTS assay to identify small molecule antagonists of the thyroid stimulating hormone receptor (TSHR) signaling pathway (AID 1259385; calls by dose curve; further: nearly all actives have a fitted effect of over 20% in size)
Thyrotropin receptor (Homo sapiens), sequence (P16473 whole entry, looked up): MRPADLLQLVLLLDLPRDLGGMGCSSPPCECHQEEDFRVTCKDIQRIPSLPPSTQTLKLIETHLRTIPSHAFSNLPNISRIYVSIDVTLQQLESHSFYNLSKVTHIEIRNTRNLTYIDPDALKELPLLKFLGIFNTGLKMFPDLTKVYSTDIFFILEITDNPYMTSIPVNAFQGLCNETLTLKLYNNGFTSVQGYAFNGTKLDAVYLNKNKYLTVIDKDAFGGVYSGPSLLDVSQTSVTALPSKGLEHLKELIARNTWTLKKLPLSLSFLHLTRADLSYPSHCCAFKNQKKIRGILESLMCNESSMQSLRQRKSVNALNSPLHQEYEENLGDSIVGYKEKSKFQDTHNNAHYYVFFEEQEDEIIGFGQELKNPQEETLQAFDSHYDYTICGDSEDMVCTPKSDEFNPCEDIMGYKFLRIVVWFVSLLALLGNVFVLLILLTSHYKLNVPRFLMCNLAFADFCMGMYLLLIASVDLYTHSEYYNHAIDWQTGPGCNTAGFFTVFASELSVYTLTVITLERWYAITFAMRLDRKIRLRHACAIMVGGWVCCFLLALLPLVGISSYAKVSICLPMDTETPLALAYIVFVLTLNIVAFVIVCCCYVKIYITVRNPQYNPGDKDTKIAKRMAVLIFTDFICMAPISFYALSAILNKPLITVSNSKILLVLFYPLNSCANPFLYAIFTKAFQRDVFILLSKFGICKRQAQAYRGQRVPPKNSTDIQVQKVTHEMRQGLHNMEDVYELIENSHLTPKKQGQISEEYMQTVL
In short: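 TSHR-HEK293 cells (800/well) plated 18 h, then compounds with Ro20-1724 and TSH at 1.5 ng/mL final, 30 min at room temperature. cAMP quantified by HTRF (cAMP-d2/anti-cAMP-cryptate, 1 h); 15 concentrations in triplicate.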

[10] = qHTS assay to identify small molecule agonists of the estrogen receptor alpha (ER-alpha) signaling pathway in the presence of an antagonist - cell viability counter screen (AID 1259386);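 further: series mostly up to about 92 µM; cells exposed to compounds for 22 h at 37 °C before the viability read; nearly all actives have a fitted effect of over 30% in size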
In short: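 Fluorescent CellTiter-Fluor viability signal from VM7Luc4E2 cells, with the reagent added during the final hour of a 22hr compound exposure at 37C in the presence of 10.0nM ICI-182,780.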

[11] = molecular target: Progesterone receptor (Homo sapiens) (UniProt P06401); assay: qHTS assay to identify small molecule agonists of the progesterone receptor (PR) signaling pathway (AID 1346784; calls by dose curve; further: nearly all actives have a fitted effect of over 30% in size)
Progesterone receptor (Homo sapiens), sequence (P06401 whole entry, looked up): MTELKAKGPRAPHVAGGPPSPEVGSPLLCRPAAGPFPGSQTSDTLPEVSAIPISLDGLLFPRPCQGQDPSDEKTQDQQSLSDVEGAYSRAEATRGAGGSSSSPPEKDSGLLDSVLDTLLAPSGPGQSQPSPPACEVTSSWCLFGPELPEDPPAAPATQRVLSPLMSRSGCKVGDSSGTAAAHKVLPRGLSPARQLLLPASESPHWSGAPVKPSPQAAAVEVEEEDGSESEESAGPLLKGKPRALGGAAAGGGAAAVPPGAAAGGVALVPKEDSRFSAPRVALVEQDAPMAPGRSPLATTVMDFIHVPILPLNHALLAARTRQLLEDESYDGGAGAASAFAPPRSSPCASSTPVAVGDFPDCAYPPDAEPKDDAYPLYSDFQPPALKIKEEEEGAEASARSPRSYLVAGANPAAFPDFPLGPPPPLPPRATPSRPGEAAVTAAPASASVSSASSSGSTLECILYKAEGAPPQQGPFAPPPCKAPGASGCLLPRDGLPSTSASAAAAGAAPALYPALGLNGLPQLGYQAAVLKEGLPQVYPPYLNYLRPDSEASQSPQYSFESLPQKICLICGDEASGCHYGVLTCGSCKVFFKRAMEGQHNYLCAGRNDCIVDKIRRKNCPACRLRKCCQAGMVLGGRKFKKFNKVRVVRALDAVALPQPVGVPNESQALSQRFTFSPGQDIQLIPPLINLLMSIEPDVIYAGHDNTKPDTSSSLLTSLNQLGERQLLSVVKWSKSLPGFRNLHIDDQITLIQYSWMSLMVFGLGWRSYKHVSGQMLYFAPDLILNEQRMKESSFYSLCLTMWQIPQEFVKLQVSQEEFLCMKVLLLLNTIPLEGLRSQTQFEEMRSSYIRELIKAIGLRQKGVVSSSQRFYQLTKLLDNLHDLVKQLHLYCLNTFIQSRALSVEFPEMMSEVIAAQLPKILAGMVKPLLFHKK
In short: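 Using charcoal-stripped serum (2%) to limit endogenous steroids, PR-UAS-bla HEK 293T cells received compounds for 16 hr at 37C after 6 hr plating; beta-lactamase FRET fluorescence was recorded following 2 hr substrate loading at room temperature.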

[12] = molecular target: Progesterone receptor (Homo sapiens) (UniProt P06401); assay: qHTS assay to identify small molecule antagonists of the progesterone receptor (PR) signaling pathway (AID 1346795; active means well fitted inhibition curve with a large enough effect in the signal ratio in the repeat runs, not every such curve was filed as active; the % refers to the signal ratio)
In short: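 Inhibition of R5020-induced (1 nM final) beta-lactamase reporter signal in PR-UAS-bla HEK293T cells was scored by FRET fluorescence after overnight (16 hr) compound treatment.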

[13] = qHTS assay to identify small molecule antagonists of the progesterone receptor (PR) signaling pathway - cell viability counter screen (AID 1346798); further: series mostly up to about 92 µM; nearly all actives have a fitted effect of over 50% in size
In short: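 ATP content as viability readout: CellTiter-Glo luminescence, 30 min room temperature, in PR-UAS-bla HEK293T cells after 16 hr compound/R5020 treatment at 37C and 5% CO2.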

[14] = qHTS assay to identify small molecule agonists of the progesterone receptor (PR) signaling pathway - cell viability counter screen (AID 1346799; calls by dose curve; further: nearly all actives have a fitted effect of over 45% in size)
In short: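 Cytotoxicity in PR-bla HEK293T cells: 16 h compound, 37C; CellTiter-Glo added post-FRET read; luminescence after 30 min RT.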

[15] = qHTS assay to identify small molecule antagonists of the TGF-beta/Smad signaling pathway - cell viability counter screen (AID 1346824); further: nearly all actives have a fitted effect of over 50% in size
In short: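 SBE-bla HEK 293T cells, incubated overnight, then compound plus 0.25 ng/mL TGF-beta1 (stock added) for 5 hr at 37 C. Viability was read in the same wells by CellTiter-Glo luminescence after 30 min at room temperature.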

[16] = qHTS assay to identify small molecule agonists of the TGF-beta/Smad signaling pathway - cell viability counter screen (AID 1346829); further: top concentration of the series differs between compounds; nearly all actives have a fitted effect of over 45% in size
In short: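 Compound-treated SBE-bla HEK 293T cells (5 hr, 37 C) were assessed for viability with CellTiter-Glo in parallel with the reporter read.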

[17] = qHTS assay to identify small molecule agonists of the TGF-beta/Smad signaling pathway (AID 1346859; active means well fitted activation curve with a large enough effect in the signal ratio in the repeat runs, not every such curve was filed as active; the % refers to the signal ratio; further: series mostly up to about 77 µM)
In short: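 Stable Smad binding element-beta-lactamase HEK 293T cells; 5 hr compound exposure at 37 C under 5% CO2; 2 hr room-temperature substrate step; fluorescence excited at 405 nm, collected at 460 nm and 530 nm.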

[18] = molecular target: Thyrotropin-releasing hormone receptor (Homo sapiens) (UniProt P34981); assay: qHTS assay to identify small molecule antagonists of the thyrotropin-releasing hormone receptor (TRHR) signaling pathway (AID 1346877; active means well fitted inhibition curve with a large enough effect in the repeat runs, not every such curve was filed as active; further: series mostly up to about 51 µM)
Thyrotropin-releasing hormone receptor (Homo sapiens), sequence (P34981 whole entry, looked up): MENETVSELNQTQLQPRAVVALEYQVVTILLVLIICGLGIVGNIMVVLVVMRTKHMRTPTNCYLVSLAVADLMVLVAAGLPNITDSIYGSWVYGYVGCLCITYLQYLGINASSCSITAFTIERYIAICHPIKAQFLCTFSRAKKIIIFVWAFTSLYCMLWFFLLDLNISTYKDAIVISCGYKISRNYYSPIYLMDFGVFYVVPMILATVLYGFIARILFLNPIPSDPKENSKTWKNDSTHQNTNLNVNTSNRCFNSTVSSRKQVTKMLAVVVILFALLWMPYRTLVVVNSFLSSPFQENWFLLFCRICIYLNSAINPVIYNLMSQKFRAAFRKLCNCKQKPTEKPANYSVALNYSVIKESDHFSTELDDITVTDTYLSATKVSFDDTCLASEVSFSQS
In short: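 In this cell-based calcium flux format, HEK293 cells expressing TRHR received test compound for 5 min before the agonist TRH (1 nM final). Dye loading lasted 2 h at 37 °C.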

[19] = qHTS assay to identify small molecule agonists of the estrogen receptor beta (ER-beta) signaling pathway - cell viability counter screen (AID 1259380); further: nearly all actives have a fitted effect of over 30% in size
In short: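 Viability of ER-beta-UAS-bla HEK293T cells was determined by CellTiter-Glo luminescence following 16 hr treatment with test compounds at 37C.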
On the % scale 0 is the no-effect control and ±100 the full control effect.

CCOC(=O)[C@H](CCc1ccccc1)N[C@@H](C)C(=O)N1Cc2cc(OC)c(OC)cc2C[C@H]1C(=O)O
inactive: Potency [1] | Potency [2] | outcome [3] | Potency [4] | Potency [5] | outcome [6] | Potency [7] | outcome [8] | Potency [9] | Potency [10] | Potency [11] | Potency [12] | Potency [13] | Potency [14] | outcome [15] | outcome [16] | outcome [17] | outcome [18]

CCc1nnc(NS(=O)(=O)c2ccc(N)cc2)s1
inactive: Potency [1] | Potency [2] | outcome [3] | Potency [4] | Potency [5] | outcome [6] | outcome [8] | Potency [9] | Potency [10] | Potency [11] | Potency [12] | Potency [13] | outcome [15] | outcome [16] | outcome [17]

O=CCCc1ccccc1
inactive: Potency [1] | Potency [2] | outcome [3] | Potency [4] | Potency [5] | Potency [19] | outcome [6] | Potency [10] | Potency [11] | Potency [12] | Potency [14] | outcome [15] | outcome [16] | outcome [17]

C[C@@H]1CN(c2c(F)c(N)c3c(=O)c(C(=O)O)cn(C4CC4)c3c2F)C[C@H](C)N1
inactive: activity change [1] -0.971% [at 18.9 µM, hits give high values] | activity change, negative = inhibition [2] 23.6% [at 19 µM] | activation [3] 3.1% [at 19 µM] | activity, negative = inhibition [4] 17% [at 19 µM] | activity change, negative = cytotoxicity [5] 2.69% [at 19 µM] | activity change, negative = cytotoxicity [6] 5.91% [at 19 µM] | activation [7] 0.0574% [at 19 µM] | cAMP activity change [8] 4.73% [at 18.9 µM] | activity change, negative = inhibition [9] -0.774% [at 19 µM] | activity change, negative = cytotoxicity [10] 1.7% [at 19 µM] | activation [11] 3.14% [at 19 µM] | activity change, negative = inhibition [12] 8.12% [at 18.9 µM] | Potency [13] | activity change, negative = cytotoxicity [14] 4.97% [at 19 µM] | viability change, negative = cytotoxic [15] 4.43% [at 15.8 µM] | activity change, negative = cytotoxicity [16] -11.5% [at 15.8 µM] | activation [17] 1.17% [at 15.8 µM]

CC1=C(O)C(=O)OC1C (configuration not stated)
inactive: Potency [1] | Potency [2] | outcome [3] | Potency [4] | Potency [5] | Potency [19] | outcome [6] | Potency [9] | Potency [10] | Potency [11] | Potency [12] | Potency [13] | Potency [14] | outcome [15] | outcome [16] | outcome [17] | outcome [18]

COc1cc(Cl)ccc1Cl
inactive: Potency [1] | Potency [2] | outcome [3] | Potency [4] | Potency [5] | outcome [6] | outcome [8] | Potency [9] | Potency [10] | Potency [11] | Potency [12] | Potency [13] | Potency [14] | outcome [15] | outcome [17] | outcome [18]
